Screening data: PubChem, several laboratories
An excerpt weighted towards active compounds, which were near 4.8% of everything screened.
Beta cell apopt – blocks beta cell apoptosis. INS-1E cytokine-induced death, ATP luminescence, 48 h; percent of positive-control rescue, neutral wells zero. protection from apoptosis, % (concentration not given with the values). actives 0.8% (n = 300,000);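 active = Every replicate reaches about 75%, or at least half do and their mean reaches it too, limit read from the data; inconclusive = At least half of replicates reach the limit but their mean does not; inactive = Under half of replicates reach the limit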;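 also: higher means more ATP so stronger rescue from cytokine killing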
Calb FLC – affects C. albicans growth with fluconazole | C. albicans CaCi-2 (fluconazole-resistant clinical isolate) + fluconazole, Alamar Blue growth, 48 h | growth inhibition, % (no concentration beside the values) | actives 0.57% (n = 300,000) | AID 1979;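 active = growth inhibition above about 58% in most replicates, limit read from the data, passing the limit was not always enough; inconclusive = exactly half the replicates above a set limit; inactive = most replicates below a set limit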;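 also: all wells also contain fluconazole at 8 µg/ml as a sub-toxic cotreatment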
MPTP block – permeability transition pore inhibition | isolated mouse mitochondria, Ca2+ swelling absorbance, 30 min | inhibition, % at 10 µM | actives 1.4% (n = 360,000);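 active = inhibition of 50% or more, scaled per plate between neutral and stimulator controls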
CSC inhib – cancer stem cell inhibition; cancer stem cell-like cells viability, luminescence; inhibition, % at 7.5 µM; actives 1.1% (n = 300,000); in the data active = inhibition above about 75%; inconclusive = no clear call, values can overlap the other calls; tested in HMLE shEcad cells
Mdm2 MdmX PPI – inhibitors of human Mdm2/MdmX interaction | actives 3% (n = 330,000) | inhibition, % at 8 µM | SaOS-2 split-luciferase Mdm2/MdmX complementation, luminescence | O15151+Q00987 | AID 485346;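 active = inhibition of at least 50% at 8 µM in the primary screen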
Target sequence (O15151 whole entry, looked up): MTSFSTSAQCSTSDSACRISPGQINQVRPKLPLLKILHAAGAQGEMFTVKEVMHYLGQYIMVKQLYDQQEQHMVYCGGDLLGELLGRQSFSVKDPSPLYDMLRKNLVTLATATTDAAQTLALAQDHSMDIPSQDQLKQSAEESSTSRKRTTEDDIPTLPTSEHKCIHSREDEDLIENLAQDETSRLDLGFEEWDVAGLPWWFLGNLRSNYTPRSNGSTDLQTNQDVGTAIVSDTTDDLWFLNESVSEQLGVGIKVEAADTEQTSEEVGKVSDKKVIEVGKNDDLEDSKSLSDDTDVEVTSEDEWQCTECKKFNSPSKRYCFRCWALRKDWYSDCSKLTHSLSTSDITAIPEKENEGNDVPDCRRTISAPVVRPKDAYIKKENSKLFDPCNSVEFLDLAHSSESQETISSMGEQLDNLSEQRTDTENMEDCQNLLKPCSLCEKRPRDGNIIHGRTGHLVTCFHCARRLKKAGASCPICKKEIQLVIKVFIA
Target sequence (Q00987 whole entry, looked up): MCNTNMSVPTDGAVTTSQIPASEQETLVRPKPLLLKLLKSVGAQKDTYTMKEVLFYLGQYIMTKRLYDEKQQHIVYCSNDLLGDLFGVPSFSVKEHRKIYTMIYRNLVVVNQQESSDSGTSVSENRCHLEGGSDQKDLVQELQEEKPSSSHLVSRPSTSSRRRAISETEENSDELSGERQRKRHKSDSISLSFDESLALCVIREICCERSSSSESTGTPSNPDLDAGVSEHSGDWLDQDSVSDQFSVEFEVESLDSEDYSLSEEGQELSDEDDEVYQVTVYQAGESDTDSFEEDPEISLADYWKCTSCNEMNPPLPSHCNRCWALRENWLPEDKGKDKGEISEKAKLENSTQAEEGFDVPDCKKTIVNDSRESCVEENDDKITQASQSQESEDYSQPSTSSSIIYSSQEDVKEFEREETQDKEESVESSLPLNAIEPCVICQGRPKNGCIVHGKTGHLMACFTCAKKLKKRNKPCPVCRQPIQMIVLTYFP
Mdm2 MdmX conf – confirmation of human Mdm2/MdmX interaction inhibitors; shares compounds with Mdm2 MdmX PPI; actives 55% (n = 10,000); AID 489028; Mdm2-MdmX binding, luminescent assay; inhibition, % at 8 µM; in the data active = inhibition above about 40%
Full FLuc ctr – inhibits full-length luciferase, flagging false Mdm2/MdmX hits; inhibition, % at 8 µM; SaOS-2 full-length luciferase counterscreen, luminescence; actives 77% (n = 6,200); shares compounds with Mdm2 MdmX PPI;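 active = mean inhibition at 8 µM reaching about 37%, which flags the compound as non-specific, limit read from the data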;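 also: p53-null SaOS-2 cells with luciferase driven by a doxycycline-inducible promoter; compound on cells about two nights before reading with doxycycline added after day one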
A number is an active result; – = inactive; ? = inconclusive; · = not tested or not shown.

SMILES	Beta cell apopt	Calb FLC	MPTP block	CSC inhib	Mdm2 MdmX PPI	Mdm2 MdmX conf	Full FLuc ctr
COc1ccc(/C(N)=N/OC(=O)c2c(-c3ccccc3Cl)noc2C)cc1OC	–	–	–	–	100	96	96
Cc1cccc(N=C2NN=C(c3ccccc3F)CS2)c1C	–	–	–	–	–	·	·
COc1cc(/C=C2\SC(=S)N(CCC(=O)Nc3ccc(O)cc3)C2=O)cc(OC)c1OC	–	–	–	–	92	–	·
c1ccc2c(Nc3nc(-c4ccncc4)nc4ccccc34)cccc2c1	–	–	–	?	62	59	72
CCN(CC)CCNC(=O)c1cc2c(s1)-c1ccccc1SC2	–	–	–	–	64	48	79
O=C(NCCC1=CCCCC1)c1c(O)nc2ccccn2c1=O	–	–	–	–	–	·	·
C[N+](C)=C1SCC(C)(/C=N/O)S1 (stereo not drawn)	–	–	–	–	–	·	·
COc1ccc2[nH]c(=O)c(CN(Cc3cccs3)S(=O)(=O)c3c(C)ccc4nsnc34)cc2c1	·	?	–	–	64	68	73
Nc1sc(-c2ccccc2)cc1C(=O)NCCc1c[nH]c2ccccc12	·	·	–	·	·	·	·
c1csc(C2=Nn3c(nnc3-c3ccncc3)SC2)c1	–	–	–	·	75	80	51
CC(C)(CC(=O)O)CC(=O)N1CCCN(c2nccc(C(F)(F)F)n2)CC1	–	–	–	–	–	·	·
Cc1cc(C(F)(F)F)nn1CC(=O)NCc1cccs1	–	–	–	–	–	·	·
O=C(N/N=C1\CC(c2ccccc2)Oc2ccccc21)c1cccnc1 (stereo not drawn)	–	–	–	–	52	–	·
CCc1c(O)nc(SCC(=O)Nc2nc3ccccc3s2)n(C2CCCCC2)c1=O	·	–	–	·	–	·	·
CCc1ccc2c(c1)C(c1ccc([N+](=O)[O-])cc1)=NNC(c1ccc(Br)cc1)=N2	–	–	–	–	–	·	·
CCOc1cc(OCC)cc(C(=O)N2CCC[C@H]2C(=O)N2CCC[C@H]2C(=O)N[C@H](C)c2ccccc2)c1	·	·	–	·	·	·	·
CCN(CCCNC(=O)COc1cc(=O)n(CC)c2ccccc12)Cc1ccccc1	–	–	–	–	59	46	93
COc1ccc(/C=C2/SC(=S)N(CCCC(=O)Nc3ccc(O)cc3)C2=O)cc1	–	–	–	–	88	90	56
O=C1CCC(C(=O)NCc2ccccc2)N1 (stereo not drawn)	–	–	–	–	–	·	·
O=C1C(Oc2ccccc2)C(c2cccs2)N1Cc1ccc2c(c1)OCO2 (stereo not drawn)	–	–	–	–	–	·	·
CCc1nc2c(OCC(=O)c3ccc(F)cc3)cccn2c1N(C)C(=O)c1ccc(OC)cc1	·	·	–	·	·	·	·
CSc1ccc(CN(C)C(=O)c2cc3ccccc3o2)cc1	–	–	–	–	–	·	·
CCOc1ccc(C(=O)Nc2cc(-c3nc4ccccc4[nH]3)ccc2Cl)cc1[N+](=O)[O-]	–	–	–	?	93	–	·
O=C1NC[C@H](CCCCN2CCN(CCc3ccccc3)C(=O)C2=O)N(CCC2CCCCC2)C1=O	·	·	–	·	·	·	·
COc1cc(C2C(C#N)=C(N)Oc3cc(N(C)C)ccc32)cc2c1OCO2 (stereo not drawn)	–	–	–	–	78.1	63.9	111.6
SMILES	Beta cell apopt	Calb FLC	MPTP block	CSC inhib	Mdm2 MdmX PPI	Mdm2 MdmX conf	Full FLuc ctr
O=C(Nc1nc(-c2ccc(S(=O)(=O)N3CCOCC3)cc2)cs1)c1ccccc1	–	–	–	–	–	·	·
O=C(Oc1c(-c2ccccc2)c(=O)n2c3c(cccc13)CC2)c1ccco1	–	–	–	–	53.8	–	·
CN1CCN(c2ccc([N+](=O)[O-])cc2C(=O)c2ccc(Cl)cc2)CC1	–	–	–	–	50	61	57
Cc1[nH]c2ccccc2c1/C=C/c1nc2ccccc2c(=O)n1-c1ccc([N+](=O)[O-])cc1	–	–	–	–	64.3	–	·
CCOc1cc(/C=N/NC(=O)N/N=C/c2ccc(O)c(OCC)c2)ccc1O	–	–	·	–	60	49	81
CCN(CC)CCN(C(=O)c1ccc(CN2CCCCC2)o1)C(C(=O)NC1CCCCC1)c1ccc(F)cc1 (stereo not drawn)	–	–	–	–	–	·	·
CCOC(=O)N1CCN(C(=O)CSc2nnc3[nH]c(=O)c(C)c(C)n23)CC1	·	–	–	–	–	·	·
CCCC12C(=O)C(C)(C(c3ccccc3)=C1c1ccccc1)C1C(=O)N(c3ccc(C)cc3)C(=O)C12 (stereo not drawn)	105	–	–	–	80	80	69
Cc1ccc(-c2cc(C(=O)NCCCN3CCOCC3)c3ccc(Cl)c(C)c3n2)cc1	–	–	–	–	50	42	75
CCn1ncc(CN2CCCC(C(=O)Nc3cccc(-c4cc5ccccc5[nH]4)c3)C2)c1C (stereo not drawn)	–	–	–	–	59	–	·
O=C(Nc1ccc(Cl)c([N+](=O)[O-])c1)c1ccc(NCCCN2CCOCC2)c([N+](=O)[O-])c1	–	–	–	·	97	–	·
CN1CCN(C(=O)C2CCCN(S(=O)(=O)c3ccc(Cl)cc3)C2)CC1 (stereo not drawn)	–	–	–	–	–	·	·
COc1nnc(-c2ccc(N3CCOCC3)c(NC(=O)C3CCCCC3)c2)c2ccccc12	–	–	–	–	–	·	·
COc1cc(C(=O)O/N=C(\N)Cc2ccc([N+](=O)[O-])cc2)cc(OC)c1OC	–	–	–	–	85.1	69.5	70.5
O=C(N/N=C/c1ccc2c(c1)OCO2)c1sc2cc(Cl)ccc2c1Cl	–	–	–	–	62	–	50
CC1CCCCN1CCNC(=O)c1ccc2c(=O)n(Cc3ccc(Cl)cc3)c(=S)[nH]c2c1 (stereo not drawn)	–	–	–	–	78.3	–	·
Cc1ccc(C(=O)N/C(=C\c2ccc(-c3cccc([N+](=O)[O-])c3)o2)C(=O)NCCCN2CCOCC2)cc1	–	–	–	–	51	–	·
CCCC(=O)Nc1c(-c2ccccc2)[nH][nH]c1=O	·	·	–	·	·	·	·
Cc1nc(NC(=O)C2CC2)sc1C(=O)Nc1cccc(Cl)c1	–	–	–	–	–	·	·
COc1cc(/C=C(/C#N)c2nc3ccccc3[nH]2)ccc1OCc1ccc(C(=O)O)o1	–	–	–	–	–	·	·
O=S1(=O)N[C@H](Cc2ccccc2)COc2cc(N3CCN(Cc4ccccc4F)CC3)ccc21	·	·	–	·	·	·	·
COc1ccc(Nc2nc(N)c(C(=O)c3ccc(OC)cc3)s2)cc1	–	–	–	–	50.3	59.1	59.5
COc1cc(/C=C/C(=O)c2ccc3c(c2)OCO3)cc(OC)c1OC	–	·	–	·	91	60	38
CN1CCN(C(c2ccccc2)c2ccccc2)CC1	–	·	–	–	–	·	·
N=c1c(C(=O)NCc2ccc(F)cc2)cc2c(=O)n3ccccc3nc2n1CCCN1CCOCC1	–	·	–	–	53	–	·
Cn1ncc2c(O/N=C(\N)c3ccc(C(F)(F)F)cc3)ncnc21	–	–	–	–	98	46	–
O=C(CCC1CCCCC1)NCCN1C2=NC[C@@H](Cc3ccccc3)N2C[C@H]1Cc1ccc(O)cc1	–	–	–	–	67.3	53.6	63.3
